# HDAC3 inh: inhibitors of human histone deacetylase 3; O15379; recombinant HDAC3, fluorogenic peptide/trypsin coupled, fluorescence; inhibition, % at 8.3 µM; 320,000 tested, 0.15% active; in the data active = inhibition above about 26%, passing the limit was not always enough; inconclusive = no clear call, values can overlap the other calls
# Target sequence (O15379 whole entry, looked up): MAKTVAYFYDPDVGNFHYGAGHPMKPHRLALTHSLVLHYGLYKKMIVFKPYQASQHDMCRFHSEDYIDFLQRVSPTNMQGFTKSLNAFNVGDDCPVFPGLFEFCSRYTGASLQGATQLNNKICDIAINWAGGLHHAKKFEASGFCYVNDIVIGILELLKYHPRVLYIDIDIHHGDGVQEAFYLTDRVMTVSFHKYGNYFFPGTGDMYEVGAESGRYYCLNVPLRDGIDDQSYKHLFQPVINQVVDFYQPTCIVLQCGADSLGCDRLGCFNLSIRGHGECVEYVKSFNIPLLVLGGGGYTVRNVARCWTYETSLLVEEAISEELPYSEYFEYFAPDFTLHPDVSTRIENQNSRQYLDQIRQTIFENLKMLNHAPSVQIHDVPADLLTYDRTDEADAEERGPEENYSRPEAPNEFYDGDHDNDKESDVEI
# GC-A act: GC-A (human) enzyme activation; activation, % at 10 µM; AID 1671463; HEK293 GC-A cells, cGMP TR-FRET, EC30 ANP; 0% at EC30 ANP, 100% saturating ANP; 370,000 tested, 0.14% active; P16066; in the data active = activation above about 40%
# NPR2 activator: GC-B (human) receptor activation | HEK293-GC-B cells, CNP EC30, cGMP TR-FRET; 0% at EC30 CNP, 100% saturating CNP | activation, % at 10 µM | P20594 | AID 1920062 | 370,000 tested, 0.11% active;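 active = activation at 10 µM reaching about 35% in either raw or pattern-adjusted values, limit read from the data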
# ALR inh: inhibitors of human sulfhydryl oxidase ALR. purified ALR, DTT oxidation, H2O2 HRP-luminol luminescence. inhibition, % (no concentration beside the values). 290,000 tested, 3.8% active. AID 485317;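 active = mean replicate inhibition above about 79%, with every replicate also reaching it, limit read from the data; inconclusive = only one of the two criteria met; inactive = mean below limit and not every replicate reaching it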
# * hit, by the source's call; ? = inconclusive; · = not tested or not shown. The entries come from a sample that favours hits as a whole.
SMILES,HDAC3 inh,GC-A act,NPR2 activator,ALR inh
COc1ccccc1NCCC(=O)OCC(=O)Nc1ccccc1F,-7,-2,2,99*
O=C1C=CC(=O)N1c1ccc(Nc2ccccc2)cc1,·,-4,-8,·
C=CCn1c(SCc2csc(-c3ccc(C)cc3)n2)nnc1-c1ccccc1OC,4,-13,-9,99*
Cc1ccccc1CSc1nsc(N)n1,3,·,·,-123
COc1ccc(C=NNC(=O)c2cc(C)oc2C)cc1O,13,-2,0,99*
O=S(=O)(c1ccc(Oc2ncnc3scc(-c4ccccc4)c23)cc1)N1CCOCC1,-3,-4,-3,-4
CCCCCCCCCCC[N+](C)(C)CC/C=C1/c2ccccc2Sc2ccc(Cl)cc21,32*,·,·,1
O=S(c1ccc2ccccc2c1)c1cnns1 (stereo not given),3,-1,8,99*
O=C(c1ccc(NC(=O)C(c2ccccc2)c2ccccc2)cc1)c1ccc(C(=O)O)c(C(=O)O)c1,4,-2,-1,94*
CCCCOc1ccc(C(=O)NC2CCCCN(Cc3cccc(C(F)(F)F)c3)C2=O)cc1 (stereo not given),·,1,5,·
COc1ccc(/C=N/NC(=O)c2ccncc2)cc1OC,5,1,3,-5
CCC(Sc1ncnc2c1nnn2-c1ccc(F)cc1)C(=O)OC (stereo not given),5,10,-3,96*
Cc1ncc(CO)c(CNc2ccc(-c3nc4ccccc4[nH]3)cc2)c1O,-13,-2,-1,98*
CSc1ccc(C2Nc3ccccc3-c3cc(C)nn32)cc1 (stereo not given),5,-16,-11,0
Cc1cc(=O)[nH]c(SCC(=O)Nc2ccc(F)c([N+](=O)[O-])c2)n1,-3,-1,-7,98*
c1csc(-c2nc(NCC3CCCO3)c3ccccc3n2)c1 (stereo not given),0,6,7,·
COc1ccc(C(=O)N/C(=C\c2ccccc2)C(=O)N2CCOCC2)cc1,-5,-1,1,-9
CCSc1nnc(NC(=O)c2cccc(S(=O)(=O)N(C)c3ccc(C)cc3)c2)s1,4,-1,2,98*
COCCn1c(SCC(=O)Nc2ccc(F)cc2F)nc2c([nH]c3ccccc32)c1=O,4,5,-1,-6
CCc1ccc(C2NC(=S)NC3=C2C(=O)CC(C)(C)C3)cc1 (stereo not given),-5,14,6,-10
Cc1oc2cc3oc(=O)c(CC(=O)N[C@@H](C)C(=O)NC(Cc4ccc(Cl)cc4)C(=O)O)c(C)c3cc2c1C (stereo not given in full),0,2,-5,98*
O=[N+]([O-])c1cccc(Cl)c1NCCNc1ncc(C(F)(F)F)cc1Cl,7,3,-13,100*
O=C(CN1C(=O)C2CCCCC2C1=O)Nc1ccccc1N1CCCC1 (stereo not given),-2,0,-2,97*
CC(Sc1nnc(COc2ccc(Cl)cc2)o1)C(=O)Nc1ccc(N2CCOCC2)cc1 (stereo not given),·,2,2,·
COc1ccc(-c2csc3nc(C)nc(N4CCN(c5ccc(C(C)=O)cc5)CC4)c23)cc1OC,-2,-3,-3,37
SMILES,HDAC3 inh,GC-A act,NPR2 activator,ALR inh
O=C(CCS(=O)(=O)c1ccc(F)cc1)Nc1ccc(N2CCN(Cc3ccccc3)CC2)cc1,-3,8,8,-5
CSc1ccc(N/N=C(/C#N)S(=O)(=O)C(C)(C)C)cc1,-1,1,4,36
CCOC(=O)N/N=C/c1ccc(N2CCOCC2)s1,-2,-16,-6,99*
Nc1nc(SCC(=O)Nc2ccc(Cl)cc2)[nH]c(=O)c1-c1ccccc1,-1,-5,-1,12
COc1cc(/C=C2\SC(=S)N(NC(=O)c3ccc(O)c(OC)c3)C2=O)ccc1O,7,-2,-3,·
O=C(Nc1ccccc1F)Nc1ccc([N+](=O)[O-])cc1Cl,-1,6,-2,-1
Fc1ccc(N2CCN(Cc3ccccn3)CC2)cc1,0,3,2,97*
Cc1cc(=O)n(C)c(=O)n1CCCCCN1CCCC1,-7,-1,-2,100*
CCCCN1C(=O)CCC(C(=O)O)C1c1ccc([N+](=O)[O-])cc1 (stereo not given),-3,1,5,-6
O=c1cc(CN2CCOCC2)c2ccc(O)c(O)c2o1,-4,-1,-5,99*
Cc1cccc2nc(CSCc3ccco3)cn12,-2,-2,1,98*
O=C(C1CCCN1C(=O)c1cccs1)N1CCN(S(=O)(=O)c2ccc(F)cc2)CC1 (stereo not given),-6,3,-4,-1
CCCOC(=O)c1ccc(Oc2cn[nH]c2-c2ccc(O)cc2O)cc1,14,0,4,85*
Cc1nnsc1S(=O)c1ccc(Cl)c(Cl)c1 (stereo not given),-3,0,-7,·
COC1=CC(=Cc2c(N)n3nc(CC(=O)N4CCCCC4)sc3nc2=O)C=C(OC)C1=O,-3,1,1,5
CC(=O)NNC(=O)c1cc2c3ccccc3n(C)c2s1,1,-4,1,20
O=C(CSc1nnc(-c2ccccc2)n1-c1ccc(Cl)cc1)Nc1ccc(OCc2ccccc2)cc1,·,3,1,·
CC(=O)NNC(=O)CSc1nnc(-c2ccccc2)c(-c2ccccc2)n1,4,-1,-2,83*
COc1cc(/C=N/NC(=O)c2cc[n+]([O-])cc2)ccc1O,10,1,-2,99*
O=C(CSc1ncc(-c2ccccc2)[nH]1)Nc1cccc(O)c1,5,6,1,99*
COc1ccc(C(=O)N/N=C/c2c[nH]c3ccccc23)cc1,10,-3,0,12
CCOC(=O)c1cc2c(=O)n3ccccc3nc2n(Cc2ccco2)c1=NC(=O)c1cccnc1,-42,-3,0,1
Cc1cccc(CSc2ccc(-c3ccco3)nn2)c1,-2,-1,-6,98*
O=[N+]([O-])c1cc(S(=O)(=O)C(F)(F)F)ccc1Sc1nc2ccccc2s1,1,-37,-32,98*
Cc1cc(C)cc(NC(=O)c2cccc(N3C(=O)C4C5C=CC(C5)C4C3=O)c2)c1 (stereo not given),·,3,3,·
SMILES,HDAC3 inh,GC-A act,NPR2 activator,ALR inh
Cc1cccc(C)c1Nc1nnc(SCC(=O)c2ccc(Br)s2)s1,27*,-8,-7,57
COc1ccc(NC(=O)C=C(C)C)cc1Cl,5,7,0,6
CCOc1ccc(-n2c(C)cc(/C=C3/C(=N)N4C(=NC3=O)SN=C4S(C)(=O)=O)c2C)cc1,3,-3,-3,98*
CCc1ccc(-c2nc(CSCC(=O)N3CCN(c4ncccn4)CC3)c(C)o2)cc1,5,4,-3,97*
COc1cc(/C=C2\N=C3CCCCCN3C2=O)ccc1O,3,-1,-8,99*
CCC(=O)Nc1ccc2ccccc2c1,-4,1,1,-20
COc1ccc(N/N=C(/C#N)S(=O)(=O)c2nsc(C)c2C#N)cc1,7,0,-5,98*

# Source: PubChem
